From PubChem BioAssay
Shown are actives, neighbours in structure and some others; about 11% of the full set was active somewhere.
Gal4-VP16 FLuc – inhibits Gal4-VP16 luciferase reporter, ROR gamma counter-screen; Drosophila S2 Gal4-VP16 UAS-luciferase, luminescence, 20 h; Potency, µM (doses to about 53.6 µM), inactives show at the top dose activity, negative = inhibition, actives largely listed as inhibitors; 310,000 tested, 3.5% active; AID 2546;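 also: Gal4-VP16 expression switched on by copper sulfate through the metallothionein promoter; potency is read from the fitted curve at half-maximal effect; % is scaled to controls: 0 for no effect and ±100 for the full control effect; nearly all actives have a fitted effect of over 50% in size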
IL-1B inflam inh – inhibitors of inflammasome signaling (IL-1 beta secretion); THP-1 LPS/ATP IL-1B secretion, AlphaLISA, 16 h; active compounds read low; activity change, % at 57.5 µM; 360,000 tested, 4.7% active; in the data active = activity change below about -50%; inconclusive = mostly about -30% to -49%; also: % is scaled to controls: 0 for no effect and ±100 for the full control effect
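THP-1 cells pretreated 1 hr with compounds (up to 57.5 uM final), then stimulated with LPS (250 ng/mL final) plus ATP (1.25 mM final); secreted IL-1B measured by AlphaLISA after 16 hr, decreased signal indicating inhibition.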
SW480 rereplic – DNA re-replication induction in SW480 cells | 340,000 tested, 1.8% active | Potency, µM (titrated, usually from 46.1 µM), inactives show at the highest dose re-replication activation, actives largely listed as activators | SW480 DNA re-replication, Hoechst DNA content imaging, 48 h | AID 624297; also: potency is read from the fitted curve at half-maximal effect; % of control where 0% means no effect; nearly all actives have a fitted effect of over 55% in size
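SW480 cells exposed to compounds for 48 hr at 37 C, 5% CO2, then Hoechst-stained 40 min. Nuclear DNA content imaged by fluorescence scanning (405 nm excitation, 500-530 nm emission); re-replication scored as increased high-intensity nuclei.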
RORgamma inh – blocks mouse ROR gamma transcriptional activity; 310,000 tested, 5.4% active; Drosophila S2 Gal4-RORgamma UAS-luciferase reporter, 20 h; P51450; Potency, µM (titrated, usually from 53.6 µM), inactives show at the highest dose activity change, negative = inhibition, actives largely listed as inhibitors; AID 2551; also: potency is read from the fitted curve at half-maximal effect; % is scaled to controls: 0 for no effect and ±100 for the full control effect; nearly all actives have a fitted effect of over 60% in size
Target sequence (P51450 whole entry, looked up, the tested form may be a part): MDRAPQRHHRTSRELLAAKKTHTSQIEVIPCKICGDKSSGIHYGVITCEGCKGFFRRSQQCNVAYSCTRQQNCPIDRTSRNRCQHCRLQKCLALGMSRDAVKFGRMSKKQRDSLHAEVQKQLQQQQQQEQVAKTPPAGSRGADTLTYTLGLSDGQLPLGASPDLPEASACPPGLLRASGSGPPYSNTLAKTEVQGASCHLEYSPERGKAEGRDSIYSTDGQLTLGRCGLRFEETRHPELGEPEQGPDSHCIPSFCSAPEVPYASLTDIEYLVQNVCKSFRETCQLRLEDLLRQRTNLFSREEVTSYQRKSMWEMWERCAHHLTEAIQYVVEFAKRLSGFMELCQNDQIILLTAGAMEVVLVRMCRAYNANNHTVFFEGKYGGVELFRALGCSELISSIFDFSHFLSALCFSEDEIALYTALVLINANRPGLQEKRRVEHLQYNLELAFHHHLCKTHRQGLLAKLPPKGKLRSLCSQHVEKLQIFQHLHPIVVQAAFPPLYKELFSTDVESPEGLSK
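Compounds are pin-transferred onto Drosophila Schneider cells expressing a copper-inducible Gal4–ROR gamma transactivation domain fusion. After 1 hr, copper sulfate is added to 700 uM final; luciferase is read 20 hr later.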
MCF10A rereplic – induces DNA re-replication in MCF 10a normal breast cells; 350,000 tested, 2.9% active; Potency, µM (top dose mostly 46.1 µM), without a hit: top-dose activity, positive = re-replication, usual class: activators; AID 624296; MCF 10A DNA re-replication, Hoechst nuclear intensity, 48 h; also: potency is read from the fitted curve at half-maximal effect; % of control where 0% means no effect; nearly all actives have a fitted effect of over 50% in size
Active calls of the source: *; i = inactive; ? = inconclusive; nt = not tested or not shown; ! = repeats disagree; [ ] = dose if it differs, or a comment. Unless noted, calls follow the shape of the dose curve; as a rule, active = well fitted curve in the direction sought with a large enough effect; inconclusive = small, poorly fitted or top-dose-only effect, or another doubt; inactive = no such curve, though single readings can be large; an effect the other way counts as inactive or inconclusive.

SMILES	Gal4-VP16 FLuc	IL-1B inflam inh	SW480 rereplic	RORgamma inh	MCF10A rereplic
COc1ccc([N+](=O)[O-])c(C=CC(=O)c2ccccn2)c1	nt	-105*	nt	nt	nt
CC1CCN(CCCNC(=O)CCCNC(=O)Cn2cnc3sc4c(c3c2=O)CCCC4)CC1	4%	-101*	-3%	-12%	1%
CCOC(=O)C1=CCC2C(=O)N(C)C(=O)C12 (configuration not stated)	nt	22	nt	nt	nt
Cc1cc2nc(-c3ccc(C#N)cc3)c(Cc3ccsc3)n2c(C)c1Br	nt	4	nt	nt	nt
N/C(=N\OC(=O)c1ccccc1)C(Cc1ccccc1)C(=O)NOC(=O)c1ccccc1 (configuration not stated)	nt	-89*	?	nt	?
COCCN=c1scc(-c2ccco2)n1/N=C/c1ccc(O)c(O)c1O	-1%	33	?	?	-6%
CN(C(=O)c1ccc(NC(=O)Cc2ccc(NC(=O)C3CCN(C(=O)C4CC4)CC3)cc2)cc1)C1CCCC1	nt	-11	4%	nt	-4%
CCN1C/C(=N\S(=O)(=O)/N=C2\CN(CC)C(=O)N2CC)N(CC)C1=O	-7%	19	3%	10µM*	2%
Cc1ccc(NC(=O)c2sccc2C)nc1	-24%	0	-1%	-40%	5%
Cc1ccc2[nH]c(C(=O)N/N=C/c3ccccc3O)c(C)c2c1	6.3µM*	96	24%	1µM*	18%
O=C(CSc1nnc(CNC(=O)c2cccs2)o1)Nc1ccccc1F	0%	-3	-3%	-18%	3%
Cn1cncc1C#Cc1ccc2cc(CCO)oc(=O)c2c1	nt	-17	-8%	nt	-7%
CC(=O)N(\C=C/C=C/C=C1\Sc2ccccc2C1=O)c1ccccc1	9%	2	-1%	-27%	15µM*
Cc1cccc(NC2=C(NCCO)C(=O)c3ccccc3C2=O)c1	0%	-57*	8%	-7%	?
CN1c2ccccc2N(C)C1(C)c1ccccc1	-9%	27	5.8µM*	9%	?
COc1ccc(-c2nnc(NC(=O)c3ccc(S(=O)(=O)N(C)CC4CCCO4)cc3)o2)c(OC)c1 (configuration not stated)	1µM*	i	?	0.71µM*	?
CCn1c(NCc2cc(OC)ccc2OC)nc2ccccc21	24%	-27	-10%	-26%	8%
CC(C)=CCC[C@H](C)C[C@@H]1CC2=C(C(=O)OC(C)(C)O2)[C@H](c2ccc(Cl)cc2)O1	nt	11	nt	nt	nt
CCCCn1c(/C=N/Nc2nc3ccccc3[nH]2)nc2ccccc21	1.6µM*	69	8.2µM*	1.8µM*	?
C/[N+]([O-])=C\c1cccc(OCCN2CCN(c3ncc(C(F)(F)F)cc3Cl)CC2)c1	-15%	-51*	8%	?	9%
COc1ccc(NC(=S)NC(NC(=O)c2cccc(C)c2)C(Cl)(Cl)Cl)c([N+](=O)[O-])c1 (configuration not stated)	-5%	-10	-3%	-3%	-9%
COc1ccc(S(=O)(=O)NCC2CCCN(Cc3ccccc3Cl)C2)cc1 (configuration not stated)	-14%	-14	-1%	6%	23µM*
CN(C(=O)COc1ccc2c(-c3ccccc3)cc(=O)oc2c1)C1CCS(=O)(=O)C1 (configuration not stated)	4%	-9	13µM*	-10%	?
COc1ccc([C@@H]2CC=C(C(=O)O)[C@H](c3cccc(Cl)c3)N2S(=O)(=O)c2ccccc2C)cc1	nt	38	-8%	nt	-2%
Cc1nc(COc2ccccc2Cl)sc1-c1ccnc(N)n1	-2%	-62*	-2%	13%	0%
SMILES	Gal4-VP16 FLuc	IL-1B inflam inh	SW480 rereplic	RORgamma inh	MCF10A rereplic
Cn1cccc1/C=N/NC(N)=S	?	25	-7%	6.3µM*	-2%
S=c1[nH]nc(CSc2nc3ccccc3s2)n1Cc1ccccc1	-11%	25	3%	4µM*	10%
Cc1cccc2c(C(=O)N3CCN(C(=O)c4ccco4)CC3)cc(-c3cccc(Br)c3)nc12	?	-71*	?	?	18µM*
Cn1c2c(c(=O)n(C)c1=O)[C@@]1(C(=O)Nc3ccccc31)C(C#N)=C(N)O2	?	0	5%	20µM*	-3%
COCCCNC(=S)N/N=C/c1ccc(O)cc1	-11%	-25	14%	13µM*	-1%
CC(CC(=O)Nc1nnc(C(C)(C)C)s1)c1ccccc1 (configuration not stated)	-3%	28	-6%	0%	-2%
COc1ccc(-n2cc(-c3ccccc3)[nH]c2=S)c(OC)c1	7.9µM*	?	18µM*	2.5µM*	16µM*
CCc1cccc2cc(C(O)CNC(C)(C)C)oc12 (configuration not stated)	-2%	nt	nt	8%	nt
O=S(=O)(Nc1ccc(Cl)cn1)c1ccccc1	-1%	-1	8%	-8%	-35%
CN1CCN(c2ncc3nc(CCc4ccccc4)c(=O)n(CCC#N)c3n2)CC1	-8%	nt	nt	-11%	nt
COc1ccc(NC(=S)N2CCN(c3ccc([N+](=O)[O-])cc3)CC2)cc1OC	7.1µM*	-3	-2%	?	?
CCCn1nnc(NC(=O)c2ccc(Br)cc2)n1	-11%	-3	5%	0%	-7%
CN(C)c1ccc(/C=C2\SC(N3CCCCC3)=NC2=O)cc1	?	-20	-2%	23%[1.91 µM]	15%
O=C(NCCNc1ccc(Cl)cc1[N+](=O)[O-])c1ccccc1F	-7%	-7	8%	32%	-1%
Cc1cc(C)c2c(=O)n(CC(=O)N3CCC(N4CCCCC4)CC3)sc2n1	?	15	-16%	?	?
COC(C[C@@H]1O[C@H]1C(=O)[C@@H](C)OCc1ccccc1)OC	nt	?	23µM*	nt	?
COC(=O)CSc1nc(C)cc(C(F)(F)F)c1C#N	5%	-10	1%	-4%	0%
O=C(CSc1nnc(-c2cc3ccccc3cc2O)n1Cc1ccco1)N1CCc2ccccc2C1	13%	-71*	13%	23%	1%
CCOC(=O)CC(=O)CSc1nc(CC)c(C)cc1C#N	0%	-6	23µM*	-8%	0%
Cc1ccc(NC(=S)N(Cc2cccs2)Cc2cc3cc(C)ccc3[nH]c2=O)cc1	?	-8	-6%	-26%	16%
COc1cc(-c2nc3ccc4ccccc4c3c3c2CCC3)ccc1O	0%	-28	-1%	-15%[10 µM]	?
CCC(=O)Nc1cccc(-c2ccc(N3CCC(C)CC3)nn2)c1	4µM*	?	-2%	2.5µM*	11%
